About 1,900 (0.47%) of roughly 400,000 compounds were called active. Inconclusive results (about 14%) are left out. The list comes from a sample in which actives are over-represented; it also holds similar structures and randomly drawn compounds. A number with no mark means an inactive call. The call rests on the fitted dose curve; in most records, active means well fitted cell-killing curve with a large enough effect; inconclusive means small, poorly fitted or top-dose-only effect, or effect the other way; inactive means no such curve, though single readings can be large or run the other way.
assay: Viability Counterscreen for Primary qHTS for Inhibitors of ATXN expression; conditions: S2 cells (HEK-293 line with an ATXN2-luciferase reporter) viability, CellTiter-Fluor protease fluorescence, 24 h; series mostly up to 56.7 µM; activity change, negative = cytotoxicity: at the top concentration; further: nearly all actives have a fitted effect of over 40% in size
Source text: Spinocerebellar ataxia type 2 (SCA2) is a multisystem neurodegenerative disease caused by a dominantly-acting mutation leading to expansion of a polyQ domain in the ataxin-2 protein (ATXN2). SCA2 patients develop progressive ataxia and later lose function in other neuronal systems. Prominent parkinsonian signs develop in some patients. Similar to many neurodegenerative disorders, no symptomatic or disease-modifying treatments are known.
The primary objective of the proposed research is to identify compounds inhibiting ATXN2 expression and to test them for efficacy in SCA2 mouse models. To this end, we have developed a cell-based assay paired with an in vivo mouse model using identical luciferase expression constructs. This approach takes advantage of an ATXN2-luciferase transgene, with the luciferase gene flanked by the upstream and downstream portions of the ATXN2 gene. This primary assay was tested against the NIH Molecular Libraries Small Molecule Repository (MLSMR).
NIH Chemical Genomics Center [NCGC]
NIH Molecular Libraries Probe Centers Network [MLPCN]
Assay Submitter (PI): Daniel Scoles, University of Utah
PROTOCOL TABLE (as described by Inglese J, Shamu CE and Guy RK. 2007)
SEQUENCE No. (e.g., 1, 2, 3, etc.); […] (e.g., Cells, Incubation, Reagent, etc.); VALUE; DESCRIPTION.
1; Cells; 4 uL; white, solid bottom, 1536-well Greiner assay plate.
2; Incubation; 2 hr; 37 degree C in 5% humidified CO2.
3; Compounds; 23 nL; Kalypsis pintool (Wako USA) equipped with a 1536-well pin head.
4; Incubation; 24 hr; 37 degree C in 5% humidified CO2.
5; Reagent; 1 uL; Gly-Phe-7-Amino-4-trifluoromethylcoumarin.
6; Incubation; 30 min; 37 degree C in 5% humidified CO2.
7; Detection; Fluorescence; ViewLux plate reader (PerkinElmer).
8; Reagent; 3 uL; SteadyGlo luciferase solution (Promega).
9; Incubation; 5 min; room temperature.
10; Detection; Luminescence; ViewLux plate reader (PerkinElmer).
NOTES (numbers refer to Sequence numbers above)
1. S2 cells expressing ATXN2-luciferase reporter were suspended in phenol-red free DMEM and dispensed in assay plates using a Multidrop Combi dispenser (Thermo Fisher Scientific).
2. Assay plates were incubated. Evaporation was prevented by covering assay plates with metal lids containing holes to allow gas diffusion.
3. […] Vehicle-only plates, with DMSO being pin-transferred to columns 5-48, were inserted uniformly at the beginning and the end of each library to monitor and record any shifts in assay performance.
5. 125 uM Gly-Phe-7-Amino-4-trifluoromethylcoumarin (MP Biomedicals) working concentration was used at a final concentration of 25 uM.
7. To assess cell viability; the assay plates were read using the ViewLux high-throughput CCD imager (PerkinElmer), wherein single end-point fluorescence measurement was acquired (excitation 405/10; emission 540/25 nm).
8. Detection reagent SteadyGlo Luciferase (Promega) was added to the assay plate.
10. Luminescence is then measured on the ViewLux imager equipped with a clear emission filter using a 2 sec exposure. All screening operations were performed on a fully integrated robotic system (Kalypsys) containing one RX-130 and two RX-90 anthropomorphic robotic arms (Staubli).
Inglese J, Shamu CE and Guy RK, Reporting data from high throughput screening of small molecule libraries, Nature Chemical Biology, 2007, 3(8): 438-441. doi.org/10.1038/nchembio0807-438.
Potency means the concentration at half of the fitted maximal effect.

First: COc1ccc(C2CC(c3cccc(OC)c3)=NN2c2ccc(S(N)(=O)=O)cc2)cc1 (stereo not given)
Second: COc1cccc(CN2CCC3(CC2)c2ccccc2[C@@H](NC(=O)c2ccccc2OC)[C@@H]3O)c1
The “activity change, negative = cytotoxicity” value of the first is higher: -3.55% for the first, -15.1% for the second.

Compared with `CCCOc1ccc(F)cc1-c1cc(C(=O)Nc2ccc(F)c(Cl)c2)[nH]n1`, `CC(=O)Nc1ccccc1-c1nc(CNC(=O)c2ccc(Cl)cc2)c(C)o1` is higher in “activity change, negative = cytotoxicity” value: -38.1% for the first, -11.2% for the second.

Going from `Nc1cccc(OCCCCCOc2cccc(N)c2)c1` to `COC(=O)CCCCCN1C(=O)NC(c2ccc(-c3ccccc3)cc2)C(C(=O)OCc2ccccc2)=C1C` (stereo not given), the “activity change, negative = cytotoxicity” value rises from -35% to -5.84%.

Compared with `c1ccc(CN2CCN(Cc3ccc4c(c3)CN(Cc3c[nH]c5ccccc35)CCO4)CC2)nc1`, `CCOC(=O)N1CCC(N2CCOc3ccc(CN4CCC(O)(c5cccnc5)CC4)cc3C2)CC1` is higher in “activity change, negative = cytotoxicity” value: -13.5% for the first, -3.39% for the second.

Going from `Cc1cc(-c2ccnc(-n3ncc(C(=O)NCCc4ccncc4)c3C)n2)c(C)s1` to `Cc1cc(NS(=O)(=O)c2ccc(NC(=O)c3cccnc3)cc2)nc(C)n1`, the “activity change, negative = cytotoxicity” value falls from -10.8% to -27.6%.

First: CC1(C(=O)NS(=O)(=O)c2ccc3ccccc3c2)CCN1C(=O)C1(c2ccc(Cl)cc2)CCC1 (stereo not given)
Second: CCOc1ccccc1C(=O)Nc1ccc(S(=O)(=O)N2CCCCC2c2cccnc2)cc1 (stereo not given)
The “activity change, negative = cytotoxicity” value of the first is higher: -0.293% for the first, -18% for the second.

Compared with `CCOC(=O)Cc1ccc(NC(=O)Nc2c[nH]c(=O)[nH]c2=O)cc1`, `CCN1C(=O)N[C@@H](c2ccccc2)C(C(=O)OC)=C1C` is higher in “activity change, negative = cytotoxicity” value: -20.1% for the first, 0.354% for the second.

First: COC(=O)c1ccccc1C(=O)NCc1nc(N2CCCC2)c2cccc(C)c2n1
Second: Cc1oc(-c2cccc(NC(=O)c3ccccc3)c2)nc1CNC(=O)c1cnc2ccccn2c1=O
The “activity change, negative = cytotoxicity” value of the first is higher: -14.5% for the first, -18.1% for the second.

First: COc1ccc(COC[C@H](CC(C)C)N2CCN(C(=O)c3cccc(C(F)(F)F)c3)CCC2=O)cc1
Second: O=c1cc(COc2cccc(C(F)(F)F)c2)nc2sc3c(n12)CCCC3
The “activity change, negative = cytotoxicity” value of the first is lower: -37% for the first, -33.8% for the second.

Compared with `CC(=O)N1Cc2cc(C(=O)NCc3cccc(F)c3)nc(-c3cccc(C4=CCCC4)c3)c2[C@H]1CCO`, `COc1cc(=O)n2c(c1C(=O)N(C)Cc1nonc1C)CCN(C(=O)c1ccc(C)cc1C)CC2` is higher in “activity change, negative = cytotoxicity” value: -32.4% for the first, -16.8% for the second.

Going from `CCCCOCCOC(=O)c1cccnc1` to `CCOC(=O)c1ccn(S(=O)(=O)c2ccc(C)cc2)c1-c1ccccc1`, the “activity change, negative = cytotoxicity” value rises from -20% to -16%.

Compared with `C=CCC[C@H](CCCCC)OC(=O)/C=C/[C@H](O)[C@@H](O)C[C@@H](O)CC=C`, `COC(=O)c1cc(Cl)c(NC(C)=O)cc1OC` is higher in “activity change, negative = cytotoxicity” value: -36.7% for the first, 2.13% for the second.

Compared with `O=C(OCc1cn([C@@H]2C[C@H](c3ccc(Cl)cc3)N(Cc3cccs3)C[C@H]2O)nn1)c1ccccc1`, `O[C@H]1CN(Cc2cccs2)[C@@H](c2ccc(Cl)cc2)C[C@@H]1n1cc(C2CC2)nn1` is higher in “activity change, negative = cytotoxicity” value: -17.8% for the first, -13.8% for the second.

Going from `O=C1CCNCCN1[C@H](CO)Cc1ccccc1` to `CN1CCCCCC1C(=O)NCCN1Cc2ccccc2OC(c2ccsc2)C1` (stereo not given), the “activity change, negative = cytotoxicity” value rises from -14.8% to -11.5%.

Going from `Cc1nc2cc(NC(=O)[C@@H]3C[C@@H](Sc4ccccn4)CN3Cc3ccccc3C)ccc2s1` to `O=C(Nc1ccc(Cl)cc1)C1Cc2c(-c3ccc4c(c3)OCO4)ccnc2O1` (stereo not given), the “activity change, negative = cytotoxicity” value falls from -14.5% to -25.3%.

Going from `O=C(NN=Cc1ccc([N+](=O)[O-])cc1)C1CC1` to `CC(=O)Nc1ccc(C=Cc2ccc([N+](=O)[O-])cc2)cc1`, the “activity change, negative = cytotoxicity” value rises from -5.43% to -4.99%.

For `O=c1c(CN2CCOc3ccc(CN4CCC(Oc5cccnc5)CC4)cc3C2)coc2ccccc12`, the Potency was 28.2 µM (active).
With `CC(C)N=C1CCCC1C(=S)SSC(=S)C1CCCC1=NC(C)C` (stereo not given) the Potency was 0.282 µM (active).
In the case of `Cc1coc2c(O)cc3c(c12)OC1(N2CCCCC2)C(=O)NCCCC31` (stereo not given), the Potency is reported as 31.6 µM (active).
With `O[C@H]1C[C@H](c2ccc(Cl)cc2)N(Cc2cccs2)C[C@@H]1n1cc(C2CC2)nn1` the Potency was 22.4 µM (active).
With `c1ccc(C[C@H]2CNCCN2CCC23CC4CC(CC(C4)C2)C3)cc1` the Potency was 31.6 µM (active).
In the case of `Cc1cccc(C(=O)Nc2ccc(S(=O)(=O)N3CCCCC3c3cccnc3)cc2)c1` (stereo not given), the Potency is reported as 14.1 µM (active).
In the case of `CCN1CCN(C(=O)N[C@@H](C(=O)N[C@@H]2C(=O)N3[C@@H]2SC(C)(C)[C@H]3C(=O)O)c2ccccc2)C(=O)C1=O`, the Potency is reported as “inactive”.
With `Oc1ccc(N=Nc2nccs2)c(O)c1` the Potency was 10 µM (active).
In the case of `Oc1ccc2ccccc2c1N=Nc1nccs1`, the Potency is reported as 15.8 µM (active).
With `O=C1/C(=C\c2ccc([N+](=O)[O-])cc2)CS(=O)(=O)C/C1=C/c1ccc([N+](=O)[O-])cc1` the Potency was 2.67 µM (active).
In the case of `CCCCNC(=O)C(C)N(CCN(C)C)C(=O)CCCCCN1C(=O)NC(c2ccc(Cl)cc2)C(C(=O)OCc2ccccc2)=C1C` (stereo not given), the Potency is reported as 22.4 µM (active).
In the case of `O=c1ccc2c(-c3ccccc3S(=O)(=O)O)c3ccc(O)c(O)c3oc-2c1O`, the Potency is reported as 10 µM (active).

For `CC[C@H](C)CCCCC(=O)N[C@@H](CCN)C(=O)N[C@H](C(=O)N[C@@H](CCN)C(=O)N[C@H]1CCNC(=O)[C@@H]([C@H](C)O)NC(=O)[C@H](CCN)NC(=O)[C@H](CCN)NC(=O)[C@H](CC(C)C)NC(=O)[C@@H](CC(C)C)NC(=O)[C@H](CCN)NC1=O)[C@@H](C)O`, the “activity change, negative = cytotoxicity” value was -16% [at 25.4 µM].
